Bioassay records: PubChem BioAssay, several laboratories
Only some compounds are listed: those with a hit (about 3.3% of all), similar ones and a draw of the others.
Anthrax LF inh2: anthrax lethal factor protease inhibition | 360,000 tested, 0.12% active | inhibition, % at 10 µM | P15917 | AID 588501 | multiplex microsphere protease cleavage assay, LF; further: plate controls were buffer without enzyme for full effect and enzyme alone for no effect
MazEF act: activators of E. coli MazEF toxin-antitoxin RNase; P0AE70; FAM/BHQ RNA-DNA oligo cleavage fluorescence, 5 h; activation, % at 20 µM; 350,000 tested, 0.32% active; in the data active means activation above about 50%
BoNT A protease: blocks Botulinum neurotoxin A light chain protease; inhibition, % at 10 µM; AID 588499; 360,000 tested, 0.17% active; multiplex microsphere protease substrate cleavage, flow cytometry; further: plate controls were buffer without enzyme for full effect and enzyme alone for no effect
BoNT F protease: blocks Botulinum neurotoxin F light chain protease; Multiplex microsphere protease cleavage assay, flow cytometry; inhibition, % at 10 µM; 360,000 tested, 0.22% active; AID 588497; in the data active means inhibition above about 35%, passing the limit was not always enough; inconclusive means no clear call, values can overlap the other calls; further: plate controls were buffer without enzyme for full effect and enzyme alone for no effect
SSB-PriA inh: K. pneumoniae PriA-SSBct interaction inhibition. AlphaScreen SSBct-PriA binding, biotinylated peptide. inhibition, % at 33 µM. 430,000 tested, 0.6% active; in the data active means inhibition mostly above about 37%, no sharp cut-off; inactive means mostly below about 20%;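 further: plate controls were negative control peptide for no effect and reference peptide for full effect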
Bead autofluor: compound fluorescence in toxin protease inhibitor counterscreen | compound autofluorescence counterscreen, microsphere flow cytometry; stronger effect = higher value | fluorescence intensity (no concentration beside the values) | 360,000 tested, 3.1% active; in the data active means fluorescence intensity above about 16000; inconclusive means no clear call, values can overlap the other calls
Numbers without * were called inactive; ? = inconclusive; . = no result given. Unless noted, no stated cut-off is given here; in the data, active means inhibition above about 30%; inconclusive means no clear call, values can overlap the other calls; inactive means below that.

SMILES	Anthrax LF inh2	MazEF act	BoNT A protease	BoNT F protease	SSB-PriA inh	Bead autofluor
Cc1cc(NC(=O)CSCC(=O)N(C)Cc2ccc(Cl)c(Cl)c2)no1	1	-5	1	6	1	5307
CCSc1nnc([C@@H](NC(=O)OC(C)(C)C)C(C)C)o1	7	1	0	?	-8	3526
Cc1nc(-c2ccccc2Cl)sc1CNC(=O)COc1ccc(F)cc1	.	.	.	.	-17	.
CCOC(=O)c1c(/N=C/c2c(O)n(-c3ccccc3F)c(=S)[nH]c2=O)sc2c1CCCC2	56*	40	57*	24	.	3294
CCN(CC)c1nc2ccccc2n2cnnc12	-8	-10	-2	-4	-15	23917*
CCOc1cc(C=NNC(=O)c2ccc(C)nc2)cc([N+](=O)[O-])c1O	.	.	.	.	-11	.
N=c1oc2ccccc2cc1-c1nc(-c2ccccc2)cs1	1	-28	3	0	-11	8972
CCC(CC)C(=O)Nc1cccc(C(=O)NCCc2ccc(S(N)(=O)=O)cc2)c1	1	-5	-1	0	-4	23028*
CCC(C)(C)n1nnnc1C(c1cc2ccc(OC)cc2[nH]c1=O)N1CCc2ccccc21 (centres undefined)	6	3	?	-4	3	17938*
COc1ccc(-n2c(O)c(C=C3C=Nc4ccccc43)c(=O)[nH]c2=O)cc1	.	.	.	.	-14	.
CC(C)N(Cc1cc2ccccc2[nH]c1=O)C(=O)c1cccnc1	-2	-2	0	-4	0	2984
CCOc1ccc(NN=C(C(=O)OC)C(=O)OC)c([N+](=O)[O-])c1	-2	5	-1	?	-2	4337
Cc1cccc(NC(=O)Cn2cnc3sc(-c4nc(-c5ccccc5Cl)no4)c(C)c3c2=O)c1	.	.	.	.	1	.
O=C(NCCN1CCOCC1)C(=O)Nc1ccccc1Cl	.	.	.	.	-10	.
O=c1[nH]cc(-c2ccc(Br)cc2)n1Cc1ccccc1	7	0	-1	-6	77*	3498
O=C(Nc1nnc(-c2ccccc2Cl)o1)C1CC(=O)N(c2ccccc2)C1 (centres undefined)	.	.	.	.	46*	.
Nc1nonc1-c1noc(COc2ccccc2Cl)n1	-1	2	0	11	-5	3596
CNC(=O)COC(=O)c1[nH]c(C)c(C(C)=O)c1C	-2	2	?	-1	-27	16399*
CC(C)CCSc1nc(N2CCOCC2)c2c(c1C#N)CC(C)(C)OC2	-11	-15	4	4	4	19440*
COc1cccc(-n2nnc3c(=O)n(Cc4ccc(C)cc4)cnc32)c1	-4	-4	0	1	-10	10755
CCCSc1cnc(NC(=O)c2nnn(-c3ccccc3OC)c2C)s1	.	.	.	.	9	.
NS(=O)(=O)c1ccc(CCNC(=O)Nc2ccc(Cl)c(Cl)c2)cc1	-8	-6	-2	-5	7	16607*
Cc1ccc(NC(=O)C(=O)NCC(c2ccsc2)N2CCOCC2)cc1F (centres undefined)	.	.	.	.	-7	.
Cc1ccc(C(=O)Nc2ccc(S(C)(=O)=O)cc2)cc1C	.	.	.	.	-5	.
Cc1cccc(OCCOC(=O)C2CCN(S(=O)(=O)c3ccc(C)c(C)c3)CC2)c1	1	0	-3	-11	47*	4723
SMILES	Anthrax LF inh2	MazEF act	BoNT A protease	BoNT F protease	SSB-PriA inh	Bead autofluor
O=C1/C(=C\c2cccs2)N=C(c2cccs2)N1Nc1ccccc1	50*	-11	68*	40*	0	5432
CCN(CC)C(=O)c1cc(-c2ccc(Br)cc2)on1	1	-8	1	1	-12	23321*
O=C(COc1cccc(C(F)(F)F)c1)Nc1ccc(S(=O)(=O)N2CCCC2)cc1	-4	0	-5	-10	-7	25851*
O=C(COC(=O)CCc1ccc(S(=O)(=O)N2CCOCC2)cc1)Nc1ncc(C(F)(F)F)cc1Cl	0	-1	-5	-9	-14	25667*
CCOC(=O)NC(=O)c1ccsc1NC(=O)c1ccc([N+](=O)[O-])s1	.	.	.	.	10	.
Cc1noc(NS(=O)(=O)c2ccc(NC(=O)CSc3nc4c(cc3C#N)CCCCC4)cc2)c1C	-2	7	-3	-7	-2	24886*
Cc1ccc(C(C)C)c(OCC(=O)Nc2ccc(C(N)=O)cc2)c1	.	.	.	.	-11	.
O=C1Nc2ccccc2N=C(c2ccccc2)C1N1CCOCC1 (centres undefined)	-2	-3	?	-1	-3	21946*
Cc1cc(C(=O)NCc2cccs2)c(C)o1	-3	1	0	-1	2	19810*
COc1ccc(Oc2c(C(F)(F)F)oc3c4c(ccc3c2=O)OCN(Cc2ccccn2)C4)cc1	.	.	.	.	-17	.
Cc1cc(Cl)c(S(=O)(=O)Nc2ccc3c(c2)OCO3)cc1OCC(=O)NC1CCCCC1	-3	2	-4	-7	19	25458*
COc1ccc(C2c3c4c(n(C)c3CCN2C)CCN(C)C4c2ccc(OC)cc2)cc1 (centres undefined)	-2	3	-1	-1	10	16735*
CCn1c2ccc(Cl)cc2c2nc3ccccc3nc21	.	-9	.	.	-28	.
Cc1sc(-n2c(C)cc(/C=N/n3cnnc3)c2C)c(C#N)c1C	-6	0	-2	-4	.	22786*
Cn1c(=O)c2[nH]c(-c3ccccc3Cl)c(O)c2n(C)c1=O	2	909*	0	-17	-3	2611
CCOc1ccc2nc(NCc3ccccc3)sc2c1	.	.	.	.	17	.
O=C(O)[C@@H]1CCCN1S(=O)(=O)c1ccccc1F	.	.	.	.	-14	.
COc1cccc(-n2c(SC)nnc2-c2cnccn2)c1	-9	1	6	6	-14	20539*
CCC(C)(C)n1nnnc1C(c1cc2ccc(OC)cc2[nH]c1=O)N1CCc2ccccc2C1 (centres undefined)	1	-75	1	-2	17	11391
O=C(CN(CCc1ccccc1)Cc1ccccc1)Oc1ccccc1P(=O)(O)O	8	5	-2	-10	92*	4034
CCCCn1c(SCC(=O)NCc2ccccc2)nc2ccc(N3CCOCC3)cc2c1=O	-3	-3	1	3	1	7586
Cn1c(=O)n(Cc2ccccc2)c(=O)c2c1nc1n2CCCN1Cc1ccccc1	-2	11	-1	-29	-7	4922
COc1nn(C)cc1C(=O)N1CCC(C(=O)Nc2nc3ccc(S(C)(=O)=O)cc3s2)CC1	.	.	.	.	1	.
CCOc1cc(-c2noc(CCC(=O)NC3CCCCC3)n2)ccc1OC	-12	-7	-3	-5	-2	3979
CSc1ccc(-c2nc(CSCC(=O)N3CCOCC3)c(C)o2)cc1	-1	0	?	-3	5	22931*
SMILES	Anthrax LF inh2	MazEF act	BoNT A protease	BoNT F protease	SSB-PriA inh	Bead autofluor
CCCc1nc2oc3c(OC)ncnc3c2c2c1COC(C)(C)C2	2	3	0	-4	-25	19420*
Cc1cc(Cl)c(S(=O)(=O)NC(C(=O)O)C(C)C)cc1OCC(=O)NC1CCCCC1 (centres undefined)	-4	7	?	-7	0	20262*
O=c1c2cc(N3CCOCC3)ccc2[nH]c(=S)n1Cc1cccc(Cl)c1	-1	-6	0	-1	-2	23197*
CCc1nnc(NC(=O)c2ccccn2)s1	.	.	.	.	104*	.
COc1ccc(-n2c(Cc3cccn3C)nnc2SCC(=O)Nc2ccc3c(c2)OCO3)cc1	-3	10	-1	0	11	5239
Cc1ccc(C(c2nnnn2C(C)(C)C)N2CCC(C)CC2)cc1 (centres undefined)	-6	-2	2	4	-13	20278*
Cc1ccc(C)c(C(=O)COC(=O)c2ccccc2N2C(=O)C3C4CCC(C4)C3C2=O)c1 (centres undefined)	-1	-8	?	0	0	20251*
